# HPGD inh – qHTS Assay for Inhibitors of HPGD (15-Hydroxyprostaglandin Dehydrogenase); purified HPGD, NADH fluorescence kinetic, PGE2 substrate; Potency, µM, inactives show at the top dose activity change, negative = inhibition, usual class: inhibitors; 4.3% of 150,000 active; AID 894, 2007; further: potency means the concentration at half of the fitted maximal effect
# Target sequence (P15428 whole entry, looked up): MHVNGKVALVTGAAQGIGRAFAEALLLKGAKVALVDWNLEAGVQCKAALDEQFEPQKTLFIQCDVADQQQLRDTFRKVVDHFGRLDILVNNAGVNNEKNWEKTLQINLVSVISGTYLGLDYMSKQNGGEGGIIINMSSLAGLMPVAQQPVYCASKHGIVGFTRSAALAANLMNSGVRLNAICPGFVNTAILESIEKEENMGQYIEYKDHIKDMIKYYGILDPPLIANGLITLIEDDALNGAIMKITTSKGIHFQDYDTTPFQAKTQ
#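 20 nM HPGD preincubated 15 min at room temperature with compound in 50 mM Tris-HCl pH 8, 0.01% Tween 20. Started with 1 mM NAD+ and 30 uM prostaglandin E2; NADH fluorescence (360/450 nm) read 5 times over 30-s intervals, last minus first.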
# ALDH1A1 inh – qHTS Assay for Inhibitors of Aldehyde Dehydrogenase 1 (ALDH1A1) | Aldehyde dehydrogenase 1A1 (Homo sapiens), P00352 | Purified ALDH1A1, NADH fluorescence, propionaldehyde substrate | Potency, µM (doses to about 75.3 µM), for the others: at the top dose activity, negative = inhibition, actives largely listed as inhibitors | 7.3% of 220,000 active | AID 1030, 2008;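 further: potency means the concentration at half of the fitted maximal effect; plate controls were no enzyme wells and a reference inhibitor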
# PNC inhibitor – High Content Assay for Compounds that inhibit the Assembly of the Perinucleolar Compartment; PC3M PTB-GFP, PNC prevalence imaging, 16 h; hits give low values; activity change (PNC), negative = inhibition, % at 10 µM; 3.1% of 140,000 active; AID 2417, 2010;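 active means readout at or below -70, meaning at least 70% loss of cells showing the perinucleolar compartment, a nuclear body marking cancer cells; inconclusive means readout between -30 and a set limit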;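 further: plate controls were DMSO wells for no effect and camptothecin positive control wells for full effect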
#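 PC3M cells stably expressing PTB-GFP, 750–1000 cells/well, treated 16 h at 37 °C with compound (23 nl of library stock), in duplicate. After paraformaldehyde fixation and Hoechst stain, imaged at 20x; PNC prevalence scored by image analysis.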
# The depositor's hits bear a star; ? = inconclusive; · = not tested or not shown; ! = not confirmed by another sample; [ ] = remark or other dose. Rows were chosen to be rich in hits. Some 11% of all compounds tested hit in one or more screens of this group. Unless noted, the call rests on the fitted dose curve; in most records, active means well fitted inhibition curve with a large enough effect (not every such curve was filed as active); inconclusive means small, poorly fitted or top-dose-only effect, or another doubt; inactive means no such curve, though single readings can be large or run the other way. Unless noted, on the % scale 0 is the no-effect control and ±100 the full control effect.
SMILES,HPGD inh,ALDH1A1 inh,PNC inhibitor
COCCCNC(=O)/C(C#N)=C/c1ccc(OCC(=O)O)c(OC)c1,?,?,5.1
CC(Sc1nc(-c2ccc(F)cc2)cs1)C(=O)Nc1ccc(Cl)cn1 (stereo not drawn),-18.1%,0.7%,-100.0*
O=C(NC(NC(=S)Nc1cccc(Cl)c1)C(Cl)(Cl)Cl)OCc1ccccc1 (stereo not drawn),-10.1%,-4.9%,?
C#CCOCCOCCOCCNc1nc(N2CCN(C(=O)C(Cc3ccc(O)cc3)n3cc(C(N)CC(C)C)nn3)CC2)nc(N2CCN(C(=O)C(Cc3cc4ccccc4[nH]3)n3cc(C(N)Cc4ccc(O)cc4)nn3)CC2)n1 (stereo not drawn),·,0.5%,·
CC(=O)N/C(=N\OCc1ccccc1Cl)c1nonc1NC(C)=O,-0.9%,3.3%,61.4
COC(=O)NC(NC(=S)Nc1ccccc1OC)C(Cl)(Cl)Cl (stereo not drawn),·,3.16µM*,87.3
CC(=O)Nc1ccc2c(c1)ncn2C,6.4%,35.5µM*,3.4
CCc1nnc(NC(=O)CSc2ncc(-c3ccccc3)n2CC)s1,-6.8%,?,13.1
Cc1ccc(C)n1CCN1CCN(C(=O)c2ccco2)CC1,-2.1%,0.0%,?
O=C(CN1CCOCC1)Nc1ncc(Cc2cccc3ccccc23)s1,-12.5%,-4.4%,?
Cc1cc(C)nc(N2CCC(C(=O)Nc3ccc(Oc4ccccc4)cc3)CC2)n1,1.0%,13.8%,3.3
O=C(NCc1ccco1)C(=O)NCC(c1ccco1)N1CCOCC1 (stereo not drawn),·,-0.8%,·
O=C(Oc1ccc(N(Cc2cccs2)C2=NS(=O)(=O)c3ccccc32)cc1)c1ccco1,-23.3%,28.2µM*,?
CC(C)CN(C(=O)c1cc2ccccc2o1)c1c(N)n(CC(C)C)c(=O)[nH]c1=O,·,-4.9%,-20.4
CCc1nnc(NC(=O)NCN2C(=O)C3C4C=CC(C4)C3C2=O)s1 (stereo not drawn),7.8%,-8.5%,13.9
O=C(NC(=S)Nc1nc2c(s1)CCCC2)c1ccc(C(=O)c2ccccc2)cc1,-22.9%,3.55µM*,-123.8*
CS(=O)(=O)N(Cc1ccc(C(=O)NCc2ccco2)cc1)c1ccccc1,28.2µM*,8.1%,77.2
COc1ccc2c(c1)CCc1c(C(=O)N3CCOCC3)noc1-2,-24.9%,-9.0%,-20.4
CCOc1ccccc1NC(=S)NNS(=O)(=O)c1c(C)cc(C)cc1C,-15.6%,0.6%,17.8
CSc1nc(Cl)cc(N(CCO)CCO)n1,-3.8%,5.1%,?
Cc1cc(C)n(-c2cc(N3CCN(C(=O)c4cccc(F)c4)CC3)ccc2[N+](=O)[O-])n1,-13.4%,4.47µM*,12.2
CON(c1nc(N(C)C)nc(N(C)C)n1)S(=O)(=O)c1ccccc1Cl,-16.6%,-8.0%,-100.0*
CCOc1ccc(-c2ncncc2-c2ccc(OC)cc2)c(O)c1,·,12.8%,21.4
O=C1Nc2ccc(S(=O)(=O)N3CCCC3)c3cccc1c23,-21.6%,?,-9.8
Cc1ccc(C)c(NS(=O)(=O)c2ccc(NC(=O)c3ccco3)cc2)c1,-7.0%,-0.5%,-100.0*
SMILES,HPGD inh,ALDH1A1 inh,PNC inhibitor
COc1cc(NS(C)(=O)=O)c(OC)cc1NC(=O)c1cccc(F)c1,-3.5%,?,-2.9
O=C(CNC(=O)C1COc2ccccc2O1)N/N=C\c1ccc(Cl)cc1 (stereo not drawn),·,5.9%,·
Cc1cc(-c2nnc3sc(-c4ccc(Cl)cc4Cl)nn23)n[nH]1,-26.9%,2.9%,3.4
Cc1cc(C)c2c(=O)c(C#N)coc2c1,·,10µM*,·
CCOc1ccc(C2C(C#N)=C(N)Oc3cc(C)oc(=O)c32)cc1 (stereo not drawn),·,8.91µM*,·
COc1ccc(Nc2nc(N/N=C/c3ccc(N(C)C)cc3)nc(C)c2[N+](=O)[O-])cc1,-10.5%,7.94µM*,-8.8
CC(C)(C)c1ccc(OCc2ccc(C(=O)N3CCOCC3)o2)cc1,·,-1.0%,·
C=CCSc1nnc(-c2cnn(-c3ccccc3)c2-n2cccc2)n1C,?,-10.3%,-22.7
COc1cc(C(=S)N2CCC(C)CC2)ccc1O,14.1µM*,10µM*,5.2
CCCCCCCC#Cc1ccccc1/C=N/S(=O)C(C)(C)C (stereo not drawn),·,21.4%[13.5 µM],·
O=C(c1ccc(-c2ccccc2)cc1)N1CCN(C(=O)c2ccco2)CC1,-12.0%,?,?
O=C(NCC1CCCO1)c1ccc(COCC(F)(F)C(F)F)cc1 (stereo not drawn),14.1µM*,-1.2%,51.7
Cc1ccc(C)c(S(=O)(=O)Nc2ccccc2C(=O)Nc2ccccc2N2CCOCC2)c1,-7.5%,?,?
CC(NC(=O)c1ccccc1NC(=O)c1ccco1)c1ccccc1 (stereo not drawn),-5.6%,-8.5%,-11.4
COc1ccc(N/C(N)=N/c2nc(CSc3ccc(Cl)cc3)cc(=O)[nH]2)cc1,-4.1%,2.6%,-24.5
COc1ccc(CCNC(=O)c2cc(-c3cc(C)ccc3O)n[nH]2)cc1OC,3.98µM*,2.3%,?
O=C(O)/C=C/c1cn(-c2ccccc2)nc1-c1cccc([N+](=O)[O-])c1,·,1.9%,·
COc1ccc(Cl)cc1CSc1n[nH]c(C)n1,15.8µM*,-5.4%,?
CCOC(=O)c1ccc(NC(=O)CSc2nnc(NC(=O)c3ccc(S(=O)(=O)N4CCOCC4)cc3)s2)cc1,-20.2%,8.8%,22.0
N[C@@H](Cc1c[nH]c2ccc(O)cc12)C(=O)O,-8.8%,28.2µM*!,·
CCn1c(CNc2ccc(OC)cc2)nnc1SCC(=O)Nc1ccc(F)cc1,-4.4%,-2.9%,14.0
O=C(Nc1ccc(S(=O)(=O)N2CCCCCC2)cc1)c1ccc(Br)o1,?,2.8%,-1.8
COc1ccc(NC(=O)Nc2cc(C)ccc2OC)cc1,-16.3%,-14.7%,-82.3*
COc1ccccc1-n1cnnc1SCC(=O)Nc1cccnc1Cl,·,25.1µM*,·
O=C(OCc1cnc(Cl)s1)c1ccccc1Cl,-11.3%,-3.3%,44.0
SMILES,HPGD inh,ALDH1A1 inh,PNC inhibitor
Cc1cc(C)c2c(CC(=O)Nc3nccs3)coc2c1,-23.2%,?,?
O=C(Nc1cccc(C(F)(F)F)c1)/C(=C/c1ccco1)NC(=O)c1cccs1,-22.0%,2.0%,59.0
Cc1ccc(C)c(C2C(C#N)=C(N)Oc3cc(C)oc(=O)c32)c1 (stereo not drawn),-10.8%,-13.8%,21.0
CCN(CC)S(=O)(=O)c1cc(NC(=O)CSc2nc3c(cc2C#N)C(=O)CC(C)(C)C3)ccc1C,-6.8%,?,-96.0*
N#Cc1nc(COc2ccccc2F)oc1NCc1ccc(F)cc1,20µM*,?,7.7
Cc1nonc1CC(=O)N1CCCC(C(=O)c2cccc(C(F)(F)F)c2)C1 (stereo not drawn),·,6.8%,·
C[C@@H]1C[C@](C)(C(=O)c2ccc3ccccc3c2)C=C1c1ccc2ccccc2c1,-2.7%,2.9%,·
COc1ccc(OC)c(NS(=O)(=O)c2ccc(NC(C)=O)cc2)c1,-13.6%,11.6%,-27.1
CC(=O)N[C@@H](c1ccccc1)[C@]1(C)C[C@H]1[C@@H](C)C(=O)Nc1ccc2ccccc2c1,-4.2%,-4.6%,·
O=S(=O)(c1cccc(S(=O)(=O)N2CCCC2)c1)c1cccc(S(=O)(=O)N2CCCC2)c1,5.8%,?,?
NS(=O)(=O)Cc1noc2ccccc12,-4.1%,3.4%,·
COc1cccc(OCC(=O)Nc2ccccc2-c2ccccc2)c1,·,20µM*,·

# Compound activity: PubChem, National Center for Advancing Translational Sciences (NCATS)
